Compound activity as filed in PubChem.
Hits are enriched below; roughly 15% of the tested compounds scored in any of these assays.
DT40 TDP1 CPT: qHTS for Inhibitors of human tyrosyl-DNA phosphodiesterase 1 (TDP1): qHTS in cells in presence of CPT. Potency, µM (top dose mostly 46.2 µM), inactives show at the top dose activity change, negative = growth inhibition, actives largely listed as inhibitors. 420,000 compounds, 12% hits. chicken DT40 Tdp1-/-;hTDP1 cells + 20 nM CPT, ATP luminescence, 48 h; note: nearly all actives have a fitted effect of over 55% in size
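Cell growth measured by CellTiter-Glo luminescence after a minimum 48 h, 37 C compound exposure with 20 nM CPT in Tdp1-knockout DT40 cells stably expressing hTDP1, seeded 400/well; qHTS titration format.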
ELG1 DNA repair: qHTS screen for small molecules that inhibit ELG1-dependent DNA repair in human embryonic kidney (HEK293T) cells expressing luciferase-tagged ELG1; HEK293T ELG1-luciferase reporter, luminescence, 16 h; DNA damage induced by 5-fluorouridine; Potency, µM (top dose mostly 46.1 µM), inactives show at the highest dose activity change, negative = inhibition, usual class: inhibitors; 330,000 compounds, 2.3% hits; AID 504467, 2011; note: nearly all actives have a fitted effect of over 55% in size
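HEK293T cells expressing luciferase-tagged ELG1 (2,000/well) received 5-Fluorouridine plus compound or DMSO for 16 hr at 37 °C. Luciferase was read by ONE-Glo luminescence after 30 min at room temperature.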
VP16 counter: VP16 counterscreen qHTS for inhibitors of ROR gamma transcriptional activity; Drosophila S2 Gal4-VP16 UAS-luciferase, luminescence, 20 h; Potency, µM (highest dose often 53.6 µM), for inactives: top-dose activity, negative = inhibition, usual class: inhibitors; 310,000 compounds, 3.5% hits;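 note: Gal4-VP16 expression switched on by copper sulfate through the metallothionein promoter; nearly all actives have a fitted effect of over 50% in size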
DT40 TDP1 no CPT: qHTS for Inhibitors of human tyrosyl-DNA phosphodiesterase 1 (TDP1): qHTS in cells in absence of CPT; DT40 Tdp1-/- hTDP1 cells, no CPT, ATP luminescence, 48 h; Potency, µM (titrated, usually from 46.2 µM), for inactives: top-dose activity change, negative = growth inhibition, hits mostly inhibitors; 420,000 compounds, 15% hits; AID 686978, 2013; note: nearly all actives have a fitted effect of over 55% in size
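Growth kinetics read by CellTiter-Glo luminescence after ≥48 hr at 37 °C. Cells: DT40 Tdp1-/- stably carrying human TDP1, 400 per well, compound exposure in the absence of CPT (DMSO vehicle).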
ALOX12 inh: Primary qHTS assay for inhibitors of human arachidonate 12S-lipoxygenase (ALOX12): Round 2. AID 1671190, 2021. Potency, µM (highest dose often 108 µM), inactives show top-dose activity change, negative = inhibition, most hits filed as inhibitors. 580,000 compounds, 1.1% hits. purified 12hLO, xylenol orange hydroperoxide absorbance
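Purified human 12hLO (150 nM final) in 25 mM Hepes, 0.01% Triton X-100, pH 7.0 was preincubated 15 min at room temperature with compound. Then 40 uM arachidonic acid was added, 30 min. Hydroperoxide was read by Fe-XO absorbance ratio 573/405 nm.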
RORg inh: qHTS for inhibitors of ROR gamma transcriptional activity. Nuclear receptor ROR-gamma (Mus musculus), P51450. Drosophila S2 Gal4-RORgamma UAS-luciferase reporter, 20 h. Potency, µM (top dose mostly 53.6 µM), for the others: top-dose activity change, negative = inhibition, most hits filed as inhibitors. 310,000 compounds, 5.4% hits; note: nearly all actives have a fitted effect of over 60% in size
Target sequence (P51450 whole entry, looked up, the tested form may be a part): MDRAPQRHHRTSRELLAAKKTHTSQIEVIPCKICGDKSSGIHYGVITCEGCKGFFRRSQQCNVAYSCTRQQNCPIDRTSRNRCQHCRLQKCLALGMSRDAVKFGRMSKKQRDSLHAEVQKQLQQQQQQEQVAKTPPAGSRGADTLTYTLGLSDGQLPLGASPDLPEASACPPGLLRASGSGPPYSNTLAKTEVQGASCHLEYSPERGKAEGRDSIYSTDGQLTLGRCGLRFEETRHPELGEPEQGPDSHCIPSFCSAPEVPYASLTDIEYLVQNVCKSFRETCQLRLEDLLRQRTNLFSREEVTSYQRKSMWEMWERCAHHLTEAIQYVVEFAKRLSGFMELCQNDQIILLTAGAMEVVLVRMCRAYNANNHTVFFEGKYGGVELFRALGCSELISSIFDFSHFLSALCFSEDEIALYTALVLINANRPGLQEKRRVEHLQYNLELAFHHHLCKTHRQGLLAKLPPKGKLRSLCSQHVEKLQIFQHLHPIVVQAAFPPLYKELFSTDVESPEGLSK
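ROR gamma transcriptional activity was tracked as Gal4-UAS luciferase output in stably transfected Drosophila Schneider cells, with compound added 1 hr before 700 uM copper sulfate induction and a 20 hr ambient-temperature incubation.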
An asterisk follows results filed as active; ? = inconclusive; . = no result given; [ ] = dose if it differs, or a comment. Calls come from the whole dose curve; as a rule, active = well fitted curve in the direction sought with a large enough effect; inconclusive = small, poorly fitted or top-dose-only effect, or another doubt; inactive = no such curve, though single readings can be large; an effect the other way counts as inactive or inconclusive. % is set by controls: 0 for no effect and ±100 for the full control effect; potency is the fitted concentration of half-maximal effect.

SMILES | DT40 TDP1 CPT | ELG1 DNA repair | VP16 counter | DT40 TDP1 no CPT | ALOX12 inh | RORg inh
COc1ccc(/C=N/OCC(=O)NC(c2ccccc2)c2ccccc2)cc1OC | 5.17µM* | -3.6% | 1.58µM* | 6.51µM* | -1.7% | ?
CCOC(=O)c1c(C)[nH]c(C(=O)Cn2cnc3ccccc3c2=O)c1C | . | . | . | . | -16.7% | .
CCC(C)n1c(=N)c(C(=O)NCc2ccccc2)cc2c(=O)n3cc(C)ccc3nc21 (stereo not given) | ? | . | . | 16.4µM* | ? | .
COc1ccc(-c2ccc(CCC(=O)O)n2-c2ccccc2OC)cc1 | ? | -2.0% | 4.8% | 23.1µM* | ? | -9.2%
S=c1[nH]c2ccc(Cl)cc2s1 | -4.2% | 16.5% | ? | -24.9% | -73.7% | ?
O=C(Cn1cncn1)N/N=C/c1cc([N+](=O)[O-])ccc1O | 4.9% | ? | -15.0% | 1.8% | 10.3% | 8.91µM*
CCc1nc2c(OCc3ccccc3C(=O)OC)cccn2c1N(C)C(=O)c1cccs1 | ? | . | . | 29.1µM* | -4.5% | .
c1ccc(CNc2nc(NCc3ccccc3)c3sccc3n2)cc1 | 23.1µM* | . | . | 18.4µM* | ? | .
CCc1nc2c(OCc3ccc(F)c(F)c3)cccn2c1N(C)C(=O)C1CC1 | 20.6µM* | . | . | ? | ? | .
Cc1ccc(C(=O)c2cn(Cc3cccc(F)c3)c3nc(C)ccc3c2=O)cc1 | ? | . | . | 20.6µM* | ? | .
CN(C)S(=O)(=O)c1cc(NC(=O)CSc2ncc(C(F)(F)F)cc2Cl)ccc1Cl | 14.6µM* | ? | -24.5% | 16.4µM* | 10.1% | ?
CC(C)[C@H](NC(=O)c1ccccc1)C(=O)OCc1nnc(-c2ccccc2)o1 | ? | 14.6% | -12.4% | 23.1µM* | -6.8% | 16.4%
Cc1nn2c(NCCN(C)C)c3c(nc2c1-c1ccccc1)CCCC3 | 0.581µM* | ? | 0.447µM* | 1.03µM* | 0.0% | ?
COC(=O)c1sc2nc3c(cc2c1N)C(=O)CC(C)(C)C3 | -20.3% | 16.4% | 7.0% | -11.2% | 18.5% | 14.2%
COc1ccc2c(c1)OC[C@H]1[C@H]2N2C(=O)c3cc(OC)c(OC)cc3NC(=O)[C@@]2(C)[C@H]1c1ccccc1 | 29.1µM* | ? | . | 16.4µM* | -13.5% | .
O=C(NCc1cccnc1-n1cccn1)c1cccc(NC(=O)c2cccs2)c1 | . | . | . | . | -1.8% | .
Cc1cccc(N(C)S(=O)(=O)c2ccc3[nH]cc(C(=O)N4CCOCC4)c(=O)c3c2)c1 | -28.2% | 1.5% | 0.4% | ? | 0.0% | 8.6%
Cc1ccc(NC(=O)C(C)Sc2nnc(C)n2C)cc1 (stereo not given) | -2.1% | 4.2% | -12.9% | 6.1% | -26.0% | -11.3%
NC(=O)c1ccc([N+](=O)[O-])cc1 | . | . | -15.9% | . | . | 3.0%
Cn1cccc1CC(=O)NNC(=S)Nc1ccc(Cl)cc1Cl | ? | 1.6% | ? | 5.1% | -14.9% | ?
CCOc1ccc(-n2c(N)c(-c3nc4ccccc4n3C)c3nc4ccccc4nc32)cc1 | ? | -17.6% | 1.26µM* | ? | 4.8% | 1µM*
CN(CCO)S(=O)(=O)c1ccc2c(c1)C(=NO)c1cc(S(=O)(=O)N(C)CCO)ccc1-2 | -21.6% | -19.1% | 5.9% | 11.6µM* | -0.5% | 17.3%
COc1cc(-c2onc(C)c2C(=O)N2CCC(Cc3ccc4c(c3)OCO4)CC2)cc(OC)c1OC | . | . | . | . | 11.9% | .
COc1ccc([N+](=O)[O-])c2cccnc12 | . | . | . | . | 2.0% | .
Cc1nn(Cc2cccc(F)c2)c(C)c1NC(=O)c1ccc(COc2ccccc2Cl)cc1 | 14.6µM* | ? | ? | ? | ? | 29.3%
SMILES | DT40 TDP1 CPT | ELG1 DNA repair | VP16 counter | DT40 TDP1 no CPT | ALOX12 inh | RORg inh
S=C1NC[C@H](Cc2ccccc2)N1CC1CCN(CCCC2CCCC2)CC1 | ? | . | . | ? | -17.8% | .
CCOC(=O)c1cnc2c(C)cccc2c1Nc1ccc(C(C)=O)cc1 | . | . | . | . | -0.4% | .
CCC(=O)Nc1ccc(S(=O)(=O)N2CCOCC2)cc1 | -8.2% | 3.6% | -7.6% | -6.7% | 14.2% | 13.3%
CCOC(=O)c1ccc2ncc(C(=O)OCC)c(NCCCOC(=O)C(C)(C)C)c2c1 | . | . | . | . | 11.1% | .
COc1ccc(C(=O)N(c2ccc(C)cc2)S(=O)(=O)c2ccc(C)cc2)cc1 | 18.4µM* | . | . | 23.1µM* | ? | .
CCOc1ccc2nc(N3CCCC(C(=O)NCCCOC)C3)sc2c1 (stereo not given) | 16.4µM* | . | . | 18.4µM* | 10.9% | .
CCn1nc(C)cc1-c1nnc(Sc2ncc([N+](=O)[O-])s2)n1C | 0.581µM* | ? | 4.47µM* | 0.581µM* | ? | 5.01µM*
COc1cccc(-n2cnnc2SC(C)C(=O)Nc2ccc(N3CCOCC3)cc2)c1 (stereo not given) | . | . | . | . | -27.8% | .
CCc1ccc(N2C(=O)N(CC(=O)C(C)(C)C)c3ccccc3S2(=O)=O)cc1 | 13µM* | . | . | 20.6µM* | -0.6% | .
Cc1ccccc1C(=O)NC1CCN(c2cc(-c3cccs3)[nH]n2)C1 (stereo not given) | . | . | . | . | 24.0% | .
c1coc(-c2cc3nc(NCc4ccc5c(c4)OCO5)ccn3n2)c1 | ? | . | . | -17.9% | 31.6µM* | .
